Results filed as inconclusive are left out. Values without a mark were called inactive. Calls of active or inactive are those of the source. Calls come from the whole dose curve; as a rule, active = well fitted curve in the direction sought with a large enough effect; inconclusive = small, poorly fitted or top-dose-only effect, or another doubt; inactive = no such curve, though single readings can be large; an effect the other way counts as inactive or inconclusive.
These compounds were tested against Rap guanine nucleotide exchange factor 4 (Homo sapiens) (UniProt Q8WZA2) (assay: Confirmatory qHTS for agonist of cAMP-regulated guanine nucleotide exchange factor 4 (EPAC2) (AID 1645884;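 note: nucleotide exchange releases bodipy-GDP from Rap1 and this lowers its fluorescence; % is set by controls: 0 for no effect and ±100 for the full control effect; nearly all actives have a fitted effect of over 65% in size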)). Settings: EPAC2 GEF activity, Rap1B-BODIPY-GDP fluorescence; series mostly up to 154 µM; activation: at the top concentration.
Rap guanine nucleotide exchange factor 4 (Homo sapiens), sequence (Q8WZA2 whole entry, looked up): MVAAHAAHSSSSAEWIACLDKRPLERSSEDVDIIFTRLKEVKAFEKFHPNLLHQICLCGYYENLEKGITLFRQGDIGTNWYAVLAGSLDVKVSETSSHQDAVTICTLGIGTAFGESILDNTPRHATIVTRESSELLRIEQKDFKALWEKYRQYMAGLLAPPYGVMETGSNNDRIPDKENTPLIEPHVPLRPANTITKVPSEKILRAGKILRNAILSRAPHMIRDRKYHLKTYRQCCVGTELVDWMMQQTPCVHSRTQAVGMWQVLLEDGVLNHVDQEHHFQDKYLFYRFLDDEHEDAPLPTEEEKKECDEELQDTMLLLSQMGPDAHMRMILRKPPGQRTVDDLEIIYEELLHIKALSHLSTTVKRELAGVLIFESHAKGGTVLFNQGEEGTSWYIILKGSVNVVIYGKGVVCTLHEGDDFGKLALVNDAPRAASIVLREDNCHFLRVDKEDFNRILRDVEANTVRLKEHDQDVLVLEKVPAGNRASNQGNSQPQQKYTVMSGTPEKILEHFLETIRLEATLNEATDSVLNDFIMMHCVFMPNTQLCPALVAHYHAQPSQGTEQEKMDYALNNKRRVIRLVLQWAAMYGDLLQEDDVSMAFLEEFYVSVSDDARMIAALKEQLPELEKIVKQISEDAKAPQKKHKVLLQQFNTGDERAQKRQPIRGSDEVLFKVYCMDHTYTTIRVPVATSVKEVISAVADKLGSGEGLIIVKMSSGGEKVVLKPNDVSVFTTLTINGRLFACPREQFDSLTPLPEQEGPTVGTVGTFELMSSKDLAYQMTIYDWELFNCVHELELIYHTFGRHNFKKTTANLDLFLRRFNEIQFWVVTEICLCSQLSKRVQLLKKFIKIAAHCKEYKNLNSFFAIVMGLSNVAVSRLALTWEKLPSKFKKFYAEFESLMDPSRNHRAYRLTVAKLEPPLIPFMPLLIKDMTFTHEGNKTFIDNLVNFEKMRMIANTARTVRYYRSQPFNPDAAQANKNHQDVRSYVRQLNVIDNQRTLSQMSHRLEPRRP

SMILES | activation
Cc1cccc(C2c3[nH]c4ccccc4c3CCN2Cc2cccn2-c2ncccn2)c1 (centres undefined) | -1.28% [at 17.1 µM, percent relative to cAMP agonist control]
COc1ccc(C2c3c(ncn(CCCO)c3=N)Oc3ccc4ccccc4c32)cc1 (centres undefined) | 3.99% [at 17.1 µM, percent relative to cAMP agonist control]
CCc1cc(C(=O)c2ccc(OC)cc2)c(NC(=O)CC(C)(C)CC(=O)O)s1 | 4.46%
COc1cccc(NC(=O)CN(C)C(=O)CNC(=O)c2ccc(Oc3ccccc3)cc2)c1 | 6.73% [at 17.1 µM, percent relative to cAMP agonist control]

These compounds were tested against Rap guanine nucleotide exchange factor 4 (Homo sapiens) (UniProt Q8WZA2) (assay: Confirmatory qHTS for antagonist of cAMP-regulated guanine nucleotide exchange factor 4 (EPAC2) (AID 1645885; note: nearly all actives have a fitted effect of over 25% in size; note: potency is the fitted concentration of half-maximal effect; for activity change, negative = inhibition: % is set by controls: 0 for no effect and ±100 for the full control effect)). Settings: EPAC2 Rap1B-BODIPY-GDP exchange fluorescence, biochemical; series mostly up to 12.7 µM; activity change, negative = inhibition: at the top concentration.

SMILES | activity change, negative = inhibition | outcome | Potency
O=S1(=O)CCN2C(Cc3ccc(SC(F)F)cc3)=CSC2=N1 | -11.4% [at 114 µM] |  | 
O=S(=O)(NCc1ccccc1)c1ccc(S(=O)(=O)N(Cc2cccs2)CC2CCCO2)cc1 (centres undefined) | -9.96% [at 114 µM] |  | 
CCc1ccc2oc(C(=O)Nc3ccccc3OC)cc(=O)c2c1 |  | inactive [at 12.7 µM] | 
CCO/C(C)=N/Oc1cc(OC)cc(OC)c1 |  |  | 23.9 µM (active)
Cc1ccc(C(CCN(Cc2ccccc2)C(=O)c2ccco2)c2ccco2)cc1 (centres undefined) |  |  | 53.6 µM (active)
CCCc1[nH]nc2c1C(c1cccnc1)C(C#N)=C(N)O2 (centres undefined) | -6.56% |  | 
CN1C(=O)/C(=C\c2ccc(N(C)C)cc2)OC1=S | -7.14% [at 114 µM] |  | 
COc1cc(OC)nc(Oc2cc(/C=N/O)ccc2OC)n1 | -11.2% |  | 
COC(=O)C1=CN(c2ccc(F)cc2)C(N)=C(C#N)C1c1cccc(OC)c1OC (centres undefined) | -7.5% |  | 
O=C1c2cc(O)c(O)cc2OC(c2ccc(O)c(O)c2)C1O (centres undefined) | -11.5% [at 114 µM] |  | 
O=C(COc1ccccc1Cl)Nc1cccc(S(=O)(=O)NC2=NCCCCC2)c1 |  | inactive | 
O=C1CC(Cc2ccccc2)C(=O)N1CCc1ccc2c(c1)OCO2 (centres undefined) | -5.39% |  | 
O=C(NCC1CCCO1)c1ccc(C(=O)NCC2CCCO2)cc1 (centres undefined) | 3.68% |  | 
COc1cccc(C(c2nnnn2-c2c(C)cccc2C)N2CCN(C/C=C/c3ccccc3)CC2)c1OC (centres undefined) |  | inactive | 
COc1ccc(CCNC(=O)CCCCCn2c(SCC(N)=O)nc3cc4c(cc3c2=O)OCO4)cc1OC | 2.34% |  | 
CCNC(C(=O)c1c[nH]c2c(CC)cccc12)c1ccccc1 (centres undefined) | -3.62% [at 114 µM] |  | 
Cc1ccc(CNS(=O)(=O)c2ccc(-n3cnnn3)c(C)c2)cc1 | 7.03% |  | 
COc1ccc(C2=CC(=O)C[C@H](COCc3ccccc3)N(C(=O)OC(C)(C)C)O2)cc1 | 6.34% [at 114 µM] |  | 
O=C(CCC(=O)N1CCSc2ccccc21)NCc1cccc(Cl)c1 | -25% |  | 
Cc1c(C(=O)N2CCCCC2)oc2ccc(Br)cc12 | 52.1% [at 114 µM] |  | 

SMILES | activity change, negative = inhibition | outcome | Potency
O=C1S/C(=C\c2ccc(O)c([N+](=O)[O-])c2)C(=O)N1c1ccccc1Cl |  |  | 47.8 µM (active)
COc1cc(OC)nc(Oc2cccc(Cl)c2C)n1 |  | inactive; activator; fitted 37.933 uM | 
O=c1[nH]c(/C=C/c2cccc([N+](=O)[O-])c2)c([N+](=O)[O-])c(=O)[nH]1 | -10.9% [at 114 µM] |  | 
CN(C)CCCN(C(=O)COc1ccc(Cl)cc1)c1nc2cc3c(cc2s1)OCCO3 | -10% [at 114 µM] |  | 
CCn1c(CNC(=O)COC)nc2ccccc21 | 0.485% |  | 
O=C(O)CCc1ccc(-c2ccccc2)n1-c1cccc(Br)c1 |  | inactive; activator; fitted 0.0054 uM [at 12.7 µM] | 
COc1ccccc1CCc1nnc(CCC(=O)N(C)Cc2cccc3ncccc23)o1 | -18.4% [at 114 µM] |  | 
COc1cc(/C=C2\SC(=O)N(CC(=O)Nc3cccc(C)c3)C2=O)cc([N+](=O)[O-])c1O |  |  | 47.8 µM (active)
C=CCn1c(C)cc(C(=O)Cn2ncc(Cl)c(Cl)c2=O)c1C | -18.8% [at 114 µM] |  | 
COc1cc(-c2c(CCO)sc3ccccc23)cc(OC)c1OC | -12% |  | 
COc1ccc(-c2cc(C(F)(F)F)nc(SCC(=O)NCCc3ccccc3)n2)cc1OC | 13.4% |  | 
CN(Cc1ccccc1N1CCCC1)C(=O)c1cc2cc(Cl)ccc2o1 |  | inactive | 
CCOc1c(OC)cccc1C(=O)NCC1(c2ccccc2)CCCC1 |  | inactive; activator; fitted 4.2562 uM | 
O=C(OCc1c(-c2ccccc2)ncc2ccccc12)c1ccccc1C(F)(F)F | -13.7% [at 114 µM] |  | 
CC(C)(C)[C@H](N)C(=O)N[C@H]1CCC2C3CC=C4C[C@@H](O)CC[C@]4(C)C3CC[C@@]21C (some centres undefined) | -12.6% |  | 
COc1ccc(C=NNc2ccc([N+](=O)[O-])cc2S(=O)(=O)Nc2ccccc2C(=O)O)cc1OC | -6.38% |  | 
Cc1cccc(C2c3[nH]c4ccccc4c3CCN2Cc2cccn2-c2ncccn2)c1 (centres undefined) | -2.47% |  | 
COc1ccc(C2c3c(ncn(CCCO)c3=N)Oc3ccc4ccccc4c32)cc1 (centres undefined) | -7.7% |  | 
CCc1cc(C(=O)c2ccc(OC)cc2)c(NC(=O)CC(C)(C)CC(=O)O)s1 | -21.7% [at 114 µM] |  | 
COc1cccc(NC(=O)CN(C)C(=O)CNC(=O)c2ccc(Oc3ccccc3)cc2)c1 | -6.62% |  | 

Each compound was assayed against Rap guanine nucleotide exchange factor 3 (Homo sapiens) (UniProt O95398) (assay: Counterscreen qHTS for antagonist of cAMP-regulated guanine nucleotide exchange factor 3 (EPAC1) (AID 1645888;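 note: fluorescence loss as bound BODIPY-GDP is released from Rap1B; % of control where 0% means no effect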)). Settings: Rap1B-BODIPY-GDP nucleotide exchange, fluorescence; series mostly up to 154 µM; activity change, negative = inhibition: at the top concentration.
How it was run: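 Rap1B-BODIPY-GDP 250 nM + GDP 50 uM; cpds 7-pt, final 9.74 nM–152 uM (activator mode) or from 7.32 nM upwards (inhibitor mode); RT; FI 480/540 nm at 5 and 30 min, then ± cAMP, reread.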

Rap guanine nucleotide exchange factor 3 (Homo sapiens), sequence (O95398 whole entry, looked up): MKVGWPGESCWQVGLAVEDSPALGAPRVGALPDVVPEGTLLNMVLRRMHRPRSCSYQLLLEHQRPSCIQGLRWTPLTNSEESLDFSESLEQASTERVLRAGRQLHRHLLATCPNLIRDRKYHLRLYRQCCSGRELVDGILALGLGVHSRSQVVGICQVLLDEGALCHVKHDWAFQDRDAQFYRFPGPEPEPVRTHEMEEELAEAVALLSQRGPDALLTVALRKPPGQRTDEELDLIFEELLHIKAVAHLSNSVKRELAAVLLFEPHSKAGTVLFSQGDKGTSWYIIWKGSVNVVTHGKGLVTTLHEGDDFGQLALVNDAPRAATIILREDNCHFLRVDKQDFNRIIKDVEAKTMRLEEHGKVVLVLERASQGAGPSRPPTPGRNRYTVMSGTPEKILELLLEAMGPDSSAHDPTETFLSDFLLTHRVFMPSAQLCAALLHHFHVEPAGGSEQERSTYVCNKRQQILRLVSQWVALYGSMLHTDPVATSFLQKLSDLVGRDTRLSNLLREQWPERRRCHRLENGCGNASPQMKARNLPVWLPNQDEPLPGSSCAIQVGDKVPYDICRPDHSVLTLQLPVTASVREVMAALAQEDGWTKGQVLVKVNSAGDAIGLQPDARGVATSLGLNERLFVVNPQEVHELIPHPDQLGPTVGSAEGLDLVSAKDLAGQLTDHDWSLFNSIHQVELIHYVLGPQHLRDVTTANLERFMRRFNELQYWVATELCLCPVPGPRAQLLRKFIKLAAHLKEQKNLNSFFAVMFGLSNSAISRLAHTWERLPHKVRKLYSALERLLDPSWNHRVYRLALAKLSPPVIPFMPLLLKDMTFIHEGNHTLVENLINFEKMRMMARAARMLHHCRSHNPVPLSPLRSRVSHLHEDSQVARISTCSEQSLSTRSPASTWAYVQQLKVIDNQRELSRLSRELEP

SMILES | activity change, negative = inhibition
O=S1(=O)CCN2C(Cc3ccc(SC(F)F)cc3)=CSC2=N1 | 8.69%
O=S(=O)(NCc1ccccc1)c1ccc(S(=O)(=O)N(Cc2cccs2)CC2CCCO2)cc1 (centres undefined) | -5.18%
CCc1ccc2oc(C(=O)Nc3ccccc3OC)cc(=O)c2c1 | 11.9%
CCO/C(C)=N/Oc1cc(OC)cc(OC)c1 | -11.7%
Cc1ccc(C(CCN(Cc2ccccc2)C(=O)c2ccco2)c2ccco2)cc1 (centres undefined) | -5.44%
CCCc1[nH]nc2c1C(c1cccnc1)C(C#N)=C(N)O2 (centres undefined) | -9.67% [at 30.8 µM]
CN1C(=O)/C(=C\c2ccc(N(C)C)cc2)OC1=S | 44.7%
COc1cc(OC)nc(Oc2cc(/C=N/O)ccc2OC)n1 | -10.5% [at 30.8 µM]
COC(=O)C1=CN(c2ccc(F)cc2)C(N)=C(C#N)C1c1cccc(OC)c1OC (centres undefined) | -6.52% [at 30.8 µM]
O=C1c2cc(O)c(O)cc2OC(c2ccc(O)c(O)c2)C1O (centres undefined) | 8.23%
O=C(COc1ccccc1Cl)Nc1cccc(S(=O)(=O)NC2=NCCCCC2)c1 | -4.79%
O=C1CC(Cc2ccccc2)C(=O)N1CCc1ccc2c(c1)OCO2 (centres undefined) | -4.71% [at 30.8 µM]
O=C(NCC1CCCO1)c1ccc(C(=O)NCC2CCCO2)cc1 (centres undefined) | -1.36% [at 30.8 µM]
COc1cccc(C(c2nnnn2-c2c(C)cccc2C)N2CCN(C/C=C/c3ccccc3)CC2)c1OC (centres undefined) | -7.4%
COc1ccc(CCNC(=O)CCCCCn2c(SCC(N)=O)nc3cc4c(cc3c2=O)OCO4)cc1OC | 41.8%
CCNC(C(=O)c1c[nH]c2c(CC)cccc12)c1ccccc1 (centres undefined) | -2.6%
Cc1ccc(CNS(=O)(=O)c2ccc(-n3cnnn3)c(C)c2)cc1 | 3.48% [at 30.8 µM]
COc1ccc(C2=CC(=O)C[C@H](COCc3ccccc3)N(C(=O)OC(C)(C)C)O2)cc1 | -8.09%
O=C(CCC(=O)N1CCSc2ccccc21)NCc1cccc(Cl)c1 | 1.86% [at 30.8 µM]
Cc1c(C(=O)N2CCCCC2)oc2ccc(Br)cc12 | -1.86%

SMILES | activity change, negative = inhibition
O=C1S/C(=C\c2ccc(O)c([N+](=O)[O-])c2)C(=O)N1c1ccccc1Cl | -8.85%
COc1cc(OC)nc(Oc2cccc(Cl)c2C)n1 | 9.01%
O=c1[nH]c(/C=C/c2cccc([N+](=O)[O-])c2)c([N+](=O)[O-])c(=O)[nH]1 | 14.6%
CN(C)CCCN(C(=O)COc1ccc(Cl)cc1)c1nc2cc3c(cc2s1)OCCO3 | -18.7%
CCn1c(CNC(=O)COC)nc2ccccc21 | -4.31% [at 30.8 µM]
O=C(O)CCc1ccc(-c2ccccc2)n1-c1cccc(Br)c1 | 17.9%
COc1ccccc1CCc1nnc(CCC(=O)N(C)Cc2cccc3ncccc23)o1 | 7.1%
COc1cc(/C=C2\SC(=O)N(CC(=O)Nc3cccc(C)c3)C2=O)cc([N+](=O)[O-])c1O | 11%
C=CCn1c(C)cc(C(=O)Cn2ncc(Cl)c(Cl)c2=O)c1C | -6.56%
COc1cc(-c2c(CCO)sc3ccccc23)cc(OC)c1OC | -51.2% [at 30.8 µM]
COc1ccc(-c2cc(C(F)(F)F)nc(SCC(=O)NCCc3ccccc3)n2)cc1OC | 9%
CN(Cc1ccccc1N1CCCC1)C(=O)c1cc2cc(Cl)ccc2o1 | 12.4%
CCOc1c(OC)cccc1C(=O)NCC1(c2ccccc2)CCCC1 | 4.02%
O=C(OCc1c(-c2ccccc2)ncc2ccccc12)c1ccccc1C(F)(F)F | 7.39%
CC(C)(C)[C@H](N)C(=O)N[C@H]1CCC2C3CC=C4C[C@@H](O)CC[C@]4(C)C3CC[C@@]21C (some centres undefined) | -9.07% [at 30.8 µM]
COc1ccc(C=NNc2ccc([N+](=O)[O-])cc2S(=O)(=O)Nc2ccccc2C(=O)O)cc1OC | -11.2% [at 30.8 µM]
Cc1cccc(C2c3[nH]c4ccccc4c3CCN2Cc2cccn2-c2ncccn2)c1 (centres undefined) | -4.15% [at 30.8 µM]
COc1ccc(C2c3c(ncn(CCCO)c3=N)Oc3ccc4ccccc4c32)cc1 (centres undefined) | 0.394% [at 30.8 µM]
CCc1cc(C(=O)c2ccc(OC)cc2)c(NC(=O)CC(C)(C)CC(=O)O)s1 | 8.69%
COc1cccc(NC(=O)CN(C)C(=O)CNC(=O)c2ccc(Oc3ccccc3)cc2)c1 | -3.89% [at 30.8 µM]

— PubChem BioAssay (NCATS)
